Data from PubChem BioAssay AID1159580 (chemical genetic matrix, 2015).
Where “and” joins values, the source holds several entries; their conditions need not be identical. Equal values may be shown once. About 2,000 (36%) of roughly 5,500 compounds were called active. Another 18% or so got no clear call; they are omitted. Cut-off read from the data, not from the text of the source: active = normalized growth mostly below about 0.91 (no sharp cut-off); inconclusive = no clear call, values can overlap the other calls; inactive = mostly above about 0.92. The list shows a part of the results.

Test: chemical genetic growth profiling, strain panel (AID 1159580);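 note: tested at 20 µM; growth read once vehicle control cultures reached saturation at 30 °C; 1 = growth at the plate median or of vehicle wells; lower values mean less growth of the strain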
Details: S. cerevisiae deletion strains, growth OD

Measured: normalized growth

COc1cc(OC)c2c(=O)c(OC)c(-c3ccc(OC)c(OC)c3)oc2c1
inactive: locus YAL021C, strain ccr4, hits give low values 1.01 | locus YAL026C, strain drs2, hits give low values 1.02 | locus YAL030W, strain snc1, hits give low values 1.02 | locus YBL061C, strain skt5, hits give low values 1 | locus YBR009C, strain hhf1, hits give low values 1.01 | locus YBR021W, strain FUR4, hits give low values 0.952 | locus YBR023C, strain chs3, hits give low values 1.01 | locus YBR171W, strain sec66, hits give low values 1.04 | locus YBR229C, strain ROT2, hits give low values 1 | locus YBR231C, strain swc5, hits give low values 1 | locus YBR279W, strain paf1, hits give low values 1.02 | locus YCL011C, strain gbp2, hits give low values 1.01 | locus YCL016C, strain dcc1, hits give low values 1.01 | locus YCL029C, strain bik1, hits give low values 1.01 | locus YCL061C, strain MRC1, hits give low values 1.02 | locus YCL069W, strain vba3, hits give low values 1.02 | locus YCR088W, strain abp1, hits give low values 1.03 | locus YDL005C, strain med2, hits give low values 1.02 | locus YDL035C, strain GPR1, hits give low values 0.996 | locus YDL040C, strain nat1, hits give low values 1.01 | locus YDL074C, strain BRE1, hits give low values 0.995 | locus YDL101C, strain DUN1, hits give low values 1 | locus YDL185W, strain tfp1, hits give low values 1.01 | locus YDL192W, strain arf1, hits give low values 0.987 | locus YDR001C, strain nth1, hits give low values 1.02 | locus YDR069C, strain doa4, hits give low values 1.02 | locus YDR101C, strain arx1, hits give low values 1.01 | locus YDR137W, strain rgp1, hits give low values 1.06 | locus YDR150W, strain NUM1, hits give low values 0.998 | locus YDR159W, strain sac3, hits give low values 1.02 | locus YDR162C, strain NBP2, hits give low values 0.98 | locus YDR195W, strain ref2 1.04 | locus YDR297W, strain sur2, hits give low values 1.01 | locus YDR318W, strain mcm21, hits give low values 0.977 | locus YDR334W, strain swr1, hits give low values 1.02 | locus YDR335W, strain msn5, hits give low values 1.03 | locus YDR388W, hits give low values 0.995 | locus YDR392W, strain spt3, hits give low values 0.91 | locus YDR502C, strain sam2, hits give low values 1.01 | locus YEL003W, strain gim4, hits give low values 1.02 | locus YEL037C, strain rad23, hits give low values 1.02 | locus YEL061C, strain CIN8 (second series), hits give low values 1.02 | locus YEL061C, strain CIN8, hits give low values 1 | locus YER015W, strain faa2, hits give low values 1.01 | locus YER016W, strain bim1, hits give low values 1.01 | locus YER110C, hits give low values 1.02 | locus YER111C, strain swi4, hits give low values 1.03 | locus YER155C, strain BEM2 (second series), hits give low values 1.02 | locus YER155C, strain BEM2, hits give low values 1 | locus YER167W, strain BCK2, hits give low values 1 | locus YFR010W, strain ubp6, hits give low values 1.03 | locus YGL078C, strain dbp3, hits give low values 1.02 | locus YGL086W, strain mad1, hits give low values 1.01 | locus YGL167C, strain pmr1, hits give low values 1 | locus YGL173C, strain kem1, hits give low values 1.01 | locus YGL227W, strain vid30, hits give low values 1.02 | locus YGL240W, strain doc1, hits give low values 1.03 | locus YGL248W, strain PDE1, hits give low values 0.97 | locus YGL253W, strain hxk2, hits give low values 1.02 | locus YGR078C, strain PAC10, hits give low values 0.958 | locus YGR135W, strain pre9, hits give low values 0.968 | locus YGR252W, strain gcn5, hits give low values 0.915 | locus YHR013C, strain ard1, hits give low values 1.01 | locus YHR027C, strain rpn1, hits give low values 1.01 | locus YHR030C, strain SLT2, hits give low values 1.01 and 0.976 | locus YHR079C, strain IRE1 (second series), hits give low values 1.02 | locus YHR079C, strain IRE1, hits give low values 0.992 | locus YHR094C, strain hxt1, hits give low values 1.01 | locus YHR129C, strain ARP1, hits give low values 0.992 | locus YHR142W, strain chs7, hits give low values 1.01 | locus YHR200W, strain rpn10, hits give low values 1 | locus YIL066C, strain RNR3, hits give low values 0.982 | locus YIL073C, strain SPO22, hits give low values 1.03 | locus YIL125W, strain kgd1, hits give low values 1.02 | locus YIR030C, strain dcg1, hits give low values 1 | locus YJL092W, strain hpr5, hits give low values 1.02 | locus YJL095W, strain BCK1 (second series), hits give low values 1.01 | locus YJL095W, strain BCK1, hits give low values 0.934 and 1 | locus YJL115W, strain asf1, hits give low values 1.02 | locus YJL129C, strain trk1, hits give low values 1.01 | locus YJL134W, strain LCB3, hits give low values 1.01 | locus YJL154C, strain vps35, hits give low values 1 | locus YJL164C, strain tpk1, hits give low values 1.01 | locus YJL166W, strain qcr8, hits give low values 1 | locus YJL168C, strain set2, hits give low values 1.02 | locus YJL187C, strain SWE1 (second series), hits give low values 0.996 | locus YJL187C, strain SWE1, hits give low values 1.01 | locus YJR043C, strain POL32, hits give low values 1 | locus YJR066W, strain TOR1, hits give low values 0.941 | locus YJR075W, strain HOC1, hits give low values 0.986 | locus YKL009W, strain mrt4, hits give low values 1.02 | locus YKL068W, hits give low values 1 | locus YKL085W, strain MDH1 (second series), hits give low values 0.997 | locus YKL085W, strain MDH1, hits give low values 0.997 | locus YKL160W, strain elf1, hits give low values 0.995 | locus YKR001C, strain vps1, hits give low values 0.994 | locus YKR026C, strain gcn3, hits give low values 0.997 | locus YKR091W, strain srl3, hits give low values 1.02 | locus YLL001W, strain dnm1, hits give low values 1.03 | locus YLL026W, hits give low values 1.01 | locus YLL041C, strain sdh2, hits give low values 1.01 | locus YLR027C, strain aat2, hits give low values 1.01 | locus YLR039C, strain RIC1, hits give low values 0.976 | locus YLR058C, strain SHM2, hits give low values 0.984 | locus YLR102C, strain apc9, hits give low values 1.01 | locus YLR113W, strain HOG1, hits give low values 0.978 | locus YLR221C, strain rsa3, hits give low values 1.01 | locus YLR258W, strain gsy2, hits give low values 1.02 | locus YLR262C, strain YPT6 (second series), hits give low values 1.08 | locus YLR262C, strain YPT6, hits give low values 0.984 | locus YLR268W, strain sec22, hits give low values 1.03 | locus YLR320W, strain mms22, hits give low values 0.985 | locus YLR330W, strain CHS5, hits give low values 1.01 | locus YLR342W, strain FKS1 (second series), hits give low values 0.973 | locus YLR342W, strain FKS1, hits give low values 1.01 | locus YLR357W, strain rsc2, hits give low values 1.02 | locus YLR370C, strain arc18, hits give low values 1.01 | locus YLR371W, strain rom2, hits give low values 1.02 | locus YLR384C, strain iki3, hits give low values 1.01 | locus YLR418C, strain cdc73, hits give low values 0.954 | locus YML016C, strain PPZ1, hits give low values 0.992 | locus YML032C, strain rad52, hits give low values 0.987 | locus YML120C, strain ndi1, hits give low values 1.02 | locus YML124C, strain tub3, hits give low values 1 | locus YMR058W, strain fet3, hits give low values 1.03 | locus YMR078C, strain ctf18, hits give low values 1.01 | locus YMR125W, strain sto1, hits give low values 1.03 | locus YMR129W, hits give low values 1.03 | locus YMR205C, strain PFK2, hits give low values 1.03 | locus YMR223W, strain ubp8, hits give low values 0.972 | locus YMR231W, strain pep5, hits give low values 1.02 | locus YMR263W, strain SAP30, hits give low values 0.996 | locus YMR307W, strain GAS1, hits give low values 0.981 | locus YNL067W, strain RPL9B, hits give low values 1 | locus YNL071W, strain lat1, hits give low values 1.01 | locus YNL153C, strain GIM3, hits give low values 0.972 | locus YNL183C, strain NPR1, hits give low values 0.926 | locus YNL209W, strain ssb2, hits give low values 1.01 | locus YNL233W, strain BNI4, hits give low values 0.955 | locus YNL248C, strain rpa49, hits give low values 1.02 | locus YNL250W, strain rad50, hits give low values 1.03 | locus YNL271C, strain bni1, hits give low values 1.02 | locus YNL298W, strain CLA4, hits give low values 0.998 | locus YNL307C, strain MCK1, hits give low values 1.01 | locus YNL322C, strain KRE1 (second series), hits give low values 1.02 | locus YNR049C, strain mso1, hits give low values 1.02 | locus YNR052C, strain pop2, hits give low values 0.993 | locus YOL006C, strain TOP1, hits give low values 1.03 | locus YOL012C, strain htz1 0.947 | locus YOL147C, strain pex11, hits give low values 1.02 | locus YOR001W, strain rrp6, hits give low values 1.01 | locus YOR061W, strain CKA2, hits give low values 1.01 | locus YOR069W, strain VPS5, hits give low values 1.01 | locus YOR070C, strain gyp1, hits give low values 1.03 | locus YOR080W, strain dia2, hits give low values 1.01 | locus YOR083W, strain WHI5, hits give low values 0.997 | locus YOR106W, strain vam3, hits give low values 0.992 | locus YOR136W, strain idh2, hits give low values 1.02 | locus YOR144C, strain elg1, hits give low values 1.01 | locus YOR184W, strain ser1, hits give low values 0.992 | locus YOR231W, strain MKK1, hits give low values 1.01 | locus YOR265W, strain rbl2, hits give low values 1 | locus YOR270C, strain vph1, hits give low values 1.09 | locus YOR290C, strain snf2, hits give low values 1 | locus YOR316C, strain cot1, hits give low values 1.01 | locus YPL051W, strain arl3, hits give low values 0.993 | locus YPL078C, strain atp4, hits give low values 1.02 | locus YPL106C, strain sse1, hits give low values 0.999 | locus YPL240C, strain hsp82, hits give low values 1 | locus YPL256C, strain CLN2, hits give low values 0.976 | locus YPR119W, strain clb2, hits give low values 1.01 | locus YPR141C, strain kar3, hits give low values 1.02 | locus YPR163C, strain tif3, hits give low values 1 | locus YPR167C, strain met16, hits give low values 1.04 | strain wtn01, hits give low values 1.04
